The full ranking holds about 110,000 compounds; the median of “z-score” is about -0.1, and the highest 2% start at about 2. This is one part of a sample in which the highest values are shown more often than they occur. Calls of active or inactive are those of the source.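 The calls were made as follows: active = z-score in the third read window above 3 or below -3; inactive = the rest.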
Target: Metabotropic glutamate receptor 8 (Rattus norvegicus) (UniProt P70579)
Experiment: rat mGluR8 modulators via GIRK flux, primary screen, cell-based, thallium flux, HTS (AID 488969)
Settings: HEK293 rat mGluR8, GIRK (G protein-gated inwardly rectifying potassium channel) thallium flux, FluoZin2; at 10 µM; stronger effect = higher value; submaximal glutamate (EC20) added with thallium

Chain of Metabotropic glutamate receptor 8 (Rattus norvegicus) (P70579 whole entry, looked up): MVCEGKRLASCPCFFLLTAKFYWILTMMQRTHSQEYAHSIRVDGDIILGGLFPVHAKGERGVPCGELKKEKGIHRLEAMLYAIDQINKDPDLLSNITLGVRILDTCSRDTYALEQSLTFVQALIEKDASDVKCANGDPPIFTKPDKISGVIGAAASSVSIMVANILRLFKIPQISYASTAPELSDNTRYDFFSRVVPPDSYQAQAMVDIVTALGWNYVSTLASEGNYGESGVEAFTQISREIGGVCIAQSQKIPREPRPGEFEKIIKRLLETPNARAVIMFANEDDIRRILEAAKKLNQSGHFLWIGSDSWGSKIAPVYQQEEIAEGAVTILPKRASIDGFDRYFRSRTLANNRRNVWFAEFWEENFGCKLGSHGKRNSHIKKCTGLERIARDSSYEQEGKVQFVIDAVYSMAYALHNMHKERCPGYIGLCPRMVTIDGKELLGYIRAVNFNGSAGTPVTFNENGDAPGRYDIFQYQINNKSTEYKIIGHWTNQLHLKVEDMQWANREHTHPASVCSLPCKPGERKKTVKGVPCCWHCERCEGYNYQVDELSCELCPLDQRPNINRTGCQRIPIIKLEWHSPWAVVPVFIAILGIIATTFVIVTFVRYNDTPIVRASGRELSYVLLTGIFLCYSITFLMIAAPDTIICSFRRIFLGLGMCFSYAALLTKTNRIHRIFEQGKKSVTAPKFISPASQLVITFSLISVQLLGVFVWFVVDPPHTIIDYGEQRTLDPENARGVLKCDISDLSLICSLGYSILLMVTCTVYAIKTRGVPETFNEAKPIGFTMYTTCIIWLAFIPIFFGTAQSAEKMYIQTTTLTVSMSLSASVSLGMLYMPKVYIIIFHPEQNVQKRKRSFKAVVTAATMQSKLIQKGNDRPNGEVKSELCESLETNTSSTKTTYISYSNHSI

Row | Structure (SMILES) | z-score
1 | CCOc1ccc(Nc2ncnc(N)n2)cc1 | 4.23 (active)
2 | CC1(C)CN2C(=S)N(c3ccccc3)C(c3ccccc3)N2C1 (stereo unspecified) | -0.619
3 | Cc1cccc(OCCn2c(=O)sc3ccccc32)c1 | -0.343
4 | CCC(NC(=O)Nc1nnc(C(F)(F)F)s1)(C(F)(F)F)C(F)(F)F | 0.241
5 | CC(C)c1ccc(/C=N/Nc2ccc(C(=O)O)cc2)cc1 | -0.222
6 | NC(=S)N/N=C/c1ccc(-c2cc(Cl)cc(Cl)c2)o1 | 0.987
7 | O=C(Nc1ccccc1N1CCOCC1)c1cccs1 | 0.511
8 | CN1CCN(Cc2cccc(Oc3ccccc3)c2)CC1 | 0.0807
9 | O=C(NC(=S)N1CCN(c2c(Cl)cccc2[N+](=O)[O-])CC1)c1cccs1 | -4.63 (active)
10 | O=C(CC12CC3CC(CC(C3)C1)C2)NCC(=O)OCc1cc(=O)oc2ccc3ccccc3c12 | -0.205
11 | O=C(CSc1nc(C2CC2)nc2ccccc12)N1CCc2ccccc2C1 | -0.769
12 | O=C(NNC(=S)Nc1cccc(C(F)(F)F)c1)c1ccccc1Cl | 0.86
13 | CC1=NN(c2ccccc2)C(=O)C1N=Nc1ccc(N)cc1 (stereo unspecified) | -0.073
14 | O=S(=O)(NCc1cccnc1)c1cccc2cccnc12 | -0.0796
15 | COc1ccccc1NC(=O)c1ccc(N)cc1 | 0.511
16 | Cc1cccc(Sc2ccc([N+](=O)[O-])cc2[N+](=O)[O-])n1 | -0.278
17 | O=C(Nc1ccc2c(c1)OCCO2)C1CCCN(S(=O)(=O)c2cccc3nsnc23)C1 (stereo unspecified) | 0.545
18 | O=C(CN(Cc1ccco1)C(=O)c1ccc(Cl)cc1)Nc1ccc(Cl)c(Cl)c1 | -0.0983
19 | CC1(C)Cc2c(ccc3ccccc23)C(NNC(=O)c2cccnc2)=N1 | 0.408
20 | O=C(CN(Cc1ccc(F)cc1)C(=O)c1ccco1)NCc1ccc(F)cc1 | -1.36
21 | Cc1cccc(NC(=O)CN2C(=O)S/C(=C\c3cc(C)n(C)c3C)C2=O)c1 | 0.326
22 | Cc1cc(NC(=O)CSc2nc(C3CC3)nc3sc4c(c23)CCC(C)C4)no1 (stereo unspecified) | 0.482
23 | S=c1nc[nH]c2c1sc1nc(-c3ccccc3)c3c(c12)CCCC3 | 7.83 (active)

Row | Structure (SMILES) | z-score
24 | CC(C)Cc1cc(C(=O)Nc2sc3c(c2C#N)CCC3)no1 | 1.32
25 | Cc1cc(N2CCN(Cc3ccccc3)CC2)n2nc(C)c(-c3ccccc3)c2n1 | 0.0393
26 | CCn1cc(CNC(=O)CCc2ccc(OC)cc2)cn1 | 0.0492
27 | S=C(NCC1CCCO1)Nc1ccc(Cl)cc1Cl (stereo unspecified) | 0.145
28 | CCNc1nc(NC#N)nc(SCC(=O)OCC)n1 | -0.413
29 | O=C1c2oc3ccc(Cl)cc3c(=O)c2C(c2ccco2)N1CCN1CCOCC1 (stereo unspecified) | 0.841
30 | O=C(Nc1ccon1)c1cc(-c2ccccc2)nc2ccccc12 | -1.67
31 | COc1ccc(S(=O)(=O)N(CCc2ccccc2)CC(=O)O)cc1Cl | -0.104
32 | Fc1ccc(C(c2nnnn2Cc2cccs2)N2CCN(C3CCCC3)CC2)cc1 (stereo unspecified) | 1.73
33 | CCCCN(CCCC)CC(O)CN(c1cc([N+](=O)[O-])ccc1OC)S(=O)(=O)c1ccccc1 (stereo unspecified) | 0.91
34 | CC/C(=N\NC(=S)Nc1ccc(OC)cc1)c1ccc(OC(F)F)cc1 | 7.5 (active)
35 | COc1cc(-c2nc3ccccc3c(=O)n2N)cc(OC)c1OC | -0.0215
36 | Cc1ccccc1-n1c(-c2csc3ccccc23)n[nH]c1=S | 0.627
37 | CC1CC(C)CN(CCCn2c(=S)[nH]c3ccccc3c2=O)C1 (stereo unspecified) | 14.4 (active)
38 | COc1ccc(/C=N/NC(=O)C(=O)/C=C2\NC3(CCCC3)Cc3ccccc32)cc1 | 0.0973
39 | Cc1c(C(=O)NC(=S)Nc2ccccc2N2CCCC2)cccc1[N+](=O)[O-] | 3.83 (active)
40 | Cc1ccc(NC(=S)Nc2ccc(Cl)c(Cl)c2)c(OC(F)F)c1 | 5.16 (active)
41 | CCOC(=O)C1=C(C)N=c2s/c(=C/c3ccccc3)c(=O)n2C1c1ccc(OC)c(OC)c1 (stereo unspecified) | -0.183
42 | CC1CCN(CCn2c(=S)[nH]c3ncccc3c2=O)CC1 | 4.47 (active)
43 | O=C(COC(=O)C1CC2C=CC1C2)Nc1ccccc1 (stereo unspecified) | 0.0334
44 | Fc1ccc(NC(=S)NCCc2ccccc2)c(F)c1F | 2.71
45 | COC(=O)c1ccccc1NC(=S)N(Cc1ccc2c(c1)OCO2)Cc1cc2ccc(C)cc2[nH]c1=O | 0.26
46 | Cn1c2ccccc2c2cc(C(=O)NNS(=O)(=O)c3ccc(F)cc3)sc21 | 5.09 (active)

Row | Structure (SMILES) | z-score
47 | O=C(CSCc1ccccc1Br)N/N=C/c1ccc2c(c1)OCO2 | -0.0558
48 | Cc1ccc(C(=O)N/C(=C/c2cccc([N+](=O)[O-])c2)C(=O)NC(C)C)cc1 | -0.0623
49 | CCCCOc1ccc(C(=O)NNC(=S)NC(=O)CC)cc1 | 4.28 (active)
50 | O=C(NCCCCNC(=O)c1ccc(Cl)s1)c1ccc(Cl)s1 | -0.423
51 | CN(C)CCNc1oc(-c2cccc(Cl)c2)nc1C#N | 2.54
52 | O=C(NC(=S)Nc1ccc(CN2CCOCC2)cc1)c1ccc([N+](=O)[O-])cc1 | 0.649
53 | Cc1nccn1CCc1nc(N)nc(N)n1 | 7.57 (active)
54 | CCOC(=O)C1=C(c2ccccc2)Nc2c(c(=O)n(C)c(=O)n2C)C1c1ccc(O)c(OC)c1 (stereo unspecified) | 0.108
55 | CCN(CC(O)COc1ccc(OCC(O)CN(CC)C2CCCCC2)cc1)C1CCCCC1 (stereo unspecified) | 2.32
56 | O=C(O)C1CCN(C(=O)c2ccccc2Cl)CC1 | -0.551
57 | Cc1ccc(NC(=S)N2CCN(Cc3ccc4c(c3)OCO4)CC2)c(C)c1 | -0.407
58 | COc1ccccc1/C=C/C(=O)NC(=S)NC(C)C | 0.776
59 | O=C(CN1C(=O)c2ccccc2C1=O)Nc1sc2c(c1C(=O)NCC1CCCO1)CCC2 (stereo unspecified) | 4.33 (active)
60 | O=C(Nc1ccc2c(c1)OCO2)N1CCN(c2ccccc2Cl)CC1 | -0.291
61 | COc1ccc(CCNC(=O)C2CCCN(Cc3nc(-c4cccc(Cl)c4)oc3C)C2)cc1OC (stereo unspecified) | 1.07
62 | CCCCn1c(SCC(=O)N2CCOCC2)nnc1-c1ccoc1C | 1.9
63 | COc1ccccc1CNC(=O)CSc1ccc(Br)cc1 | 0.558
64 | COc1cccc(NC(=O)c2ocnc2C)c1 | -0.0866
65 | COc1ccc(NC(=O)N2CCc3ccccc32)cc1 | 0.323
66 | CCOC(=O)c1oc2ccc(S(=O)(=O)n3nc(-c4ccc(Cl)cc4)cc3N)cc2c1C | -0.324
67 | CC(=O)Nc1ccc(NC(=O)C(F)(F)F)cc1 | 0.364
68 | CC(C)CCNC(=O)C(C)N(C(=O)Cn1nnc(-c2ccc(F)cc2)n1)C1CCCC1 (stereo unspecified) | 2.82
69 | COc1ccc(-c2nnc(SCc3nnc(-c4ccc(Cl)cc4)o3)n2-c2ccccc2)cc1 | -1.79

Row | Structure (SMILES) | z-score
70 | CCOC(=O)c1nnc2c(Br)c(-c3ccccc3)nn2c1C | -0.554
71 | Cc1cccc(NC(=S)NNC(=O)c2ccco2)c1 | 0.0496
72 | C=CCOn1c(=O)c(-c2ccc(OC)c(OC)c2)[n+]([O-])c2ccccc21 | -0.224
73 | O=C(Nc1ccc2c(c1)OCO2)C1CCN(Cc2cnn(-c3ccccc3)c2-n2cccc2)CC1 | -0.13
74 | Cc1cccc(C(=O)NC(=S)Nc2ccccc2C(F)(F)F)c1 | 3.38 (active)
75 | CCOC(=O)c1[nH]cnc1C(=O)Nc1ccncc1 | 0.161
76 | FC(F)Oc1ccccc1NC(=S)Nc1cccc(Cl)c1Cl | 3.76 (active)
77 | O=c1c(C(c2ccccc2)c2c(O)sc3ccccc3c2=O)c(O)sc2ccccc12 | 7.03 (active)
78 | COC(=O)C(C)C1Sc2ccccc2NC1=O (stereo unspecified) | -0.34
79 | Nc1nc(C2CCCCC2)cs1 | 0.293
80 | Cc1ccccc1NCc1ccc(O)c2ncccc12 | 0.65
81 | COc1ccc2cnn(Cc3ccccc3)c(=O)c2c1OC | 0.037
82 | COc1ccc(/C=C/C(=O)NC(=S)NNC(=O)c2ccco2)cc1 | 0.921
83 | COCC(=O)Nc1sc2c(c1C(=O)OC)CCC(C)C2 (stereo unspecified) | -0.444
84 | CC(/C=N/NC(=O)c1c(Br)cnn1C)=C\c1ccccc1 | 3.16 (active)
85 | CCCCC(c1nnnn1C1CCCC1)N1CCN(C2CCCCC2)CC1 (stereo unspecified) | -0.391
86 | Cc1ccc(S(=O)(=O)N2CCCCC2)cc1NC(=O)COC(=O)c1cc[n+]([O-])cc1 | -0.223
87 | O=C(CN1CCCCCCC1)N/N=C/c1ccc(F)cc1F | -0.63
88 | Cc1cc(C)c(C)c(OCCCn2ccnc2)c1 | -0.369
89 | NS(=O)(=O)c1ccc(NC(=S)NC(=O)c2ccco2)cc1 | -0.0865
90 | COc1cccc(C(=O)/C=C/Nc2cccc(O)c2)c1 | -0.665
91 | Cc1cc(C)n(-c2nc3ccccc3nc2N2CCN(C(=O)c3ccc(Cl)cc3)CC2)n1 | -1.16
92 | O=C(c1ccco1)N1CCN(S(=O)(=O)c2ccc3[nH]c(=O)oc3c2)CC1 | 0.249

Row | Structure (SMILES) | z-score
93 | COc1ccc(N/C(C)=C2/C(=O)C(=O)N(CCO)C2c2ccc(Br)cc2)cc1 (stereo unspecified) | 5.05 (active)
94 | COc1ccc(-c2nnc(NC(=O)c3ccc(S(=O)(=O)N4CCCc5ccccc54)cc3)o2)cc1 | 2.07
95 | Cc1c(Cl)cccc1-n1ccnc1SCC(=O)O | -0.317
96 | CCn1c(C(=O)N2CCC(C(=O)N3CCN(c4ccccn4)CC3)CC2)cc2sccc21 | 0.181
97 | COC(=O)c1cnn(-c2cc(Oc3cccc(C)c3)ncn2)c1N | 0.309
98 | Cc1nn(C)c(C)c1S(=O)(=O)N(CC(=O)NC1CCCCCC1)c1ccc(C(C)C)cc1 | -0.146
99 | COc1ccc(-c2nc3c(c4nnc(SC(C)C(=O)Nc5ccccc5)n24)COC(C)(C)C3)cc1 (stereo unspecified) | -0.351
100 | C=CCNC(=O)COc1ccc(Br)cc1Cl | 0.0502
101 | CN(C)S(=O)(=O)c1ccc(C(=O)Nc2nnc(-c3ccc4c(c3)CCCC4)o2)cc1 | 5.8 (active)
102 | CN1CCN(CCCNC(=O)c2cn(C3CCCCC3)c(=O)c3c2c2ccccc2n3C)CC1 | -0.464
103 | CCC1(O)CC(C(=O)OC)=NN1C(=O)c1ccccc1 (stereo unspecified) | 0.602
104 | Cc1cccc(C(=O)NC(=S)NNC(=O)c2cccs2)c1 | 5.42 (active)
105 | CCOC(=O)C1CCCN(C(=O)c2cc(-c3ccc(C)cc3)on2)C1 (stereo unspecified) | -0.235
106 | COc1ccc(N(CC(=O)NCc2ccccc2OC)S(=O)(=O)c2c(C)nn(C)c2C)cc1 | -0.153
107 | OCc1nc2ccccc2n1C/C=C/c1ccccc1 | 0.00864
108 | Cn1c(=O)n(C)c2cc(S(=O)(=O)N3CCOCC3)ccc21 | -0.185
109 | O=C(CCSCCc1ccccn1)Nc1ccc(Br)cc1F | -0.191
110 | C=CCN(C)CC/C=C1\c2ccccc2CSc2ccccc21 | 1.99
111 | Cc1ccc(C)c(N2CCN(C(=O)c3csc(C)c3C)CC2)c1 | 0.0161

From PubChem BioAssay AID488969 (Vanderbilt High Throughput Screening Facility, 2010)
